# Assay results published in PubChem BioAssay (Tox21).
# Inconclusive results are not listed. Calls of active or inactive are those of the source. The call rests on the fitted dose curve; in most records, active means well fitted cell-killing curve with a large enough effect in the repeat runs; inconclusive means weak or mixed curves, or effect the other way; inactive means flat fitted curve, though single readings scatter.
# Assay: qHTS RealTime-Glo MT Cell Viability Assay in HEK293 cells - 0 hour (AID 1224880); further: top concentration of the series differs between compounds; nearly all actives have a fitted effect of over 45% in size
# Conditions: RealTime-Glo luminescence; series mostly up to 76.8 µM
# Procedure, shortened: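 qHTS format; HEK293 cells with NanoLuc/prosubstrate reagent, 37 C/5% CO2 for 5 h pre-dosing; compounds 23 nL in DMSO; luminescence at each time point reflects viable cells.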
row,Compound,outcome
1,O=C1CCC(C2CCCCC2)CC1,inactive
2,CCCCCCCCOC(=O)CCCCCCCCC(=O)OCCCCCCCC,inactive
3,CCCCCCn1c(=O)c2c(ncn2C)n(C)c1=O,inactive
4,CN(C)Cc1ccccc1,inactive
5,Cc1c(N)cccc1N,inactive
6,O=CCCc1ccccc1,inactive
7,CCN(CC)CC1CCCCN1CC(=O)N1c2ccccc2C(=O)Nc2cccnc21 (centres undefined),inactive
8,Cc1ccsc1C(=CCCN1CCC[C@@H](C(=O)O)C1)c1sccc1C,inactive
9,FC(F)(F)c1ccccc1,inactive
